Experimental findings from PubChem BioAssay (Tox21) are described below.

The structures appear in SMILES notation. Unmarked numbers belong to inactive results. Records with an inconclusive call do not appear. Activity calls are given as the source filed them. Unless noted, calls follow the shape of the dose curve; as a rule, active = well fitted curve in the direction sought with a large enough effect in the repeat runs; inconclusive = weak or mixed curves; inactive = no such curve, though single readings can be large; an effect the other way counts as inactive or inconclusive.

A short description of test [1]: qHTS assay to identify small molecule antagonists of the estrogen related receptor (ERR) signaling pathway from Tox21 library - cell viability counter screen (AID 1224834). Also: nearly all actives have a fitted effect of over 30% in size. In outline:
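CellTiter-Fluor fluorescence, read after 30 min at 37 C, measures viability of ERR cells. Cells plated at 2,000/well and incubated 6 h before pin-tool compound addition, then exposed 17.5 hours at 37 C.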
On the technique in general: Quantitative high-throughput screening tests each substance at several concentrations.

Test [2] concerns the target Luciferin 4-monooxygenase (Photinus pyralis) (UniProt P08659). The experiment in a line: qHTS assay to identify small molecule inhibitors of firefly luciferase (AID 1224835). Also: nearly all actives have a fitted effect of over 25% in size. The gist of the method: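 Quantitative HTS format; KM concentrations of both substrates. Purified P. pyralis FLuc activity quantified from luminescence images.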
The nature of test [3]: qHTS assay to identify small molecule agonists of the constitutive androstane receptor (CAR) signaling pathway - cell viability counter screen (AID 1224836). Also: nearly all actives have a fitted effect of over 45% in size. In outline: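 HepG2 cells stably carrying hCAR and a CYP2B6-2.2kb reporter were plated 4 h, then given compounds at 15 concentrations plus PK11195 (final 0.75 uM). After 23 h at 37 C, viability was read by CellTiter-Fluor fluorescence.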

Test [4] is described as follows: qHTS assay to identify small molecule antagonists of the constitutive androstane receptor (CAR) signaling pathway - cell viability counter screen (AID 1224837). Also: nearly all actives have a fitted effect of over 45% in size. In outline: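 Cytotoxicity counter-screen: CellTiter-Fluor fluorescence after 23 h compound exposure (15-point qHTS) in double-stable HepG2-CYP2B6-hCAR cells, with 50 nM CITCO added.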
The target of test [5] is Nuclear receptor subfamily 1 group I member 3 (Homo sapiens) (UniProt Q14994). Description: qHTS assay to identify small molecule antagonists of the constitutive androstane receptor (CAR) signaling pathway (AID 1224838). Also: nearly all actives have a fitted effect of over 40% in size. The gist of the method:
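Antagonism measured as luciferase signal (ONE-Glo, 30 min, room temperature) in CAR-stimulated cells: HepG2-CYP2B6-hCAR double-stable line exposed 24 hr at 37 C to compound in a 15-point series plus 50 nM CITCO.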

The target is the same in test [6]. Description: qHTS assay to identify small molecule agonists of the constitutive androstane receptor (CAR) signaling pathway (AID 1224839). Also: nearly all actives have a fitted effect of over 15% in size. Also: potency is read from the fitted curve at half-maximal effect. The gist of the method: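 HepG2 cells stably expressing hCAR and a CYP2B6-2.2kb luciferase reporter were treated with compounds at 15 concentrations plus 0.75 uM PK11195 (final) for 24 h at 37 C; luminescence was read after ONE-Glo addition.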

Test [7] is described as follows: qHTS assay to identify small molecule antagonists of the estrogen related receptor signaling pathway with the pleiotropic PPARgamma coactivator (PGC) from Tox21 10K library - cell viability counter screen (AID 1224840; active = well fitted cell-killing curve with a large enough effect in the repeat runs, not every such curve was filed as active; also: nearly all actives have a fitted effect of over 40% in size). The gist of the method:
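Counter-screen for cytotoxicity: after 17.5 h compound exposure at 37 C, CellTiter-Fluor reagent added to PGC/ERR cells for 30 min and fluorescence read. Cells were seeded at 2,000 per well 6 h before dosing.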

For test [8], the target named is Thyrotropin receptor (Homo sapiens) (UniProt P16473). Description: qHTS assay to identify small molecule agonists of the thyroid stimulating hormone receptor (TSHR) signaling pathway (AID 1224843; calls by dose curve; also: nearly all actives have a fitted effect of over 45% in size). In outline: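 Using 15 concentrations per compound in triplicate, cAMP production was monitored in TSHR-HEK293 cells after 30 min compound incubation at RT; HTRF reagents followed, with fluorescence intensity recorded after 1 h.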

A short description of test [9]: qHTS assay to identify small molecule agonists of the hypoxia (HIF-1) signaling pathway - cell viability counter screen (AID 1224844; calls by dose curve; also: nearly all actives have a fitted effect of over 50% in size). The gist of the method:
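Cytotoxicity measured by CellTiter-Glo ATP luminescence in the wells also read for beta-lactamase signal. Cells were HRE-bla ME-180 (2,000/well, 0.5% dialyzed FBS), exposed to compounds for 17 h at 37C.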

The nature of test [10]: qHTS assay to identify small molecule agonists of H2AX (AID 1224845; active = well fitted activation curve with a large enough effect in the signal ratio in the repeat runs, not every such curve was filed as active; the % refers to the signal ratio). The gist of the method: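 Wild-type CHO-K1 cells plated overnight, then exposed 3 hr at 37C to compounds at 15 concentrations (0.76% DMSO). Lysed, then HTRF anti-pH2AX(S139)-cryptate/anti-H2AX-d2 detection after 24 hr at room temperature; emissions 665 and 620 nm.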
Test [11] can be described thus: qHTS assay to identify small molecule agonists of the hypoxia (HIF-1) signaling pathway (AID 1224846; active = well fitted activation curve with a large enough effect in the signal ratio in the repeat runs, not every such curve was filed as active; the % refers to the signal ratio). In outline: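 Compounds added to ME-180 cells carrying hypoxia-response-element beta-lactamase reporter (0.5% dialyzed FBS, 5 h preplating), 17 h at 37C; agonist activity detected by CCF4-AM B/G FRET read-out.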
Test [12] can be described thus: qHTS RealTime-Glo MT Cell Viability Assay in HepG2 cells - 24 hour (AID 1224867). Also: nearly all actives have a fitted effect of over 50% in size. The gist of the method:
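HepG2 cells were seeded at 600 cells/well together with NanoLuc luciferase and a cell-permeant prosubstrate, preincubated 5 h at 37 C/5% CO2, then pin-dosed with compounds in DMSO. Nonlytic luminescence from viable cells was read at each time point.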

Test [13] is described as follows: qHTS RealTime-Glo MT Cell Viability Assay in HEK293 cells - 32 hour (AID 1224868). Also: top concentration of the series differs between compounds; nearly all actives have a fitted effect of over 50% in size. In outline:
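HEK293 cells were seeded at 600 cells/well together with NanoLuc luciferase and cell-permeant prosubstrate, preincubated 5 h at 37 C/5% CO2, then given compound in DMSO by pintool. Luminescence from viable-cell prosubstrate reduction was read repeatedly over 40 h.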

Test [14] can be described thus: A CellTox Green Cytotoxicity Assay to monitor cytotoxicity in HEK293 cells - 0 hour (AID 1224869). Also: nearly all actives have a fitted effect of over 50% in size. The gist of the method:
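Fluorescence from a DNA-binding dye excluded by viable cells was measured repeatedly in the same HEK293 wells (600 cells/well) during continuous compound exposure at 37 C. Each assay gives one read point: 0, 8, 16, 24, 32 or 40 h.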

Test [15] can be described thus: qHTS assay to identify small molecule agonists of H2AX - cell viability counter screen (AID 1224847; calls by dose curve; also: top concentration of the series differs between compounds; nearly all actives have a fitted effect of over 30% in size). In outline: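 Wild-type CHO-K1 cells (10% FBS medium) were plated overnight at 37C, exposed to compounds at 15 concentrations for 3 hr at 37C (0.76% DMSO final), and viability was read as CellTiter-Glo luminescence after 30 min at room temperature.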
Test [16] in a line: qHTS assay to identify small molecule antagonists of the estrogen related receptor signaling pathway with the pleiotropic PPARgamma coactivator (PGC) from Tox21 10K library (AID 1224841; call rule not given here). The gist of the method: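 Luminescence (One-Glo, 30 min at room temperature) after 18 h compound treatment at 37 C of PGC/ERR reporter cells plated at 2,000 cells/well and settled 6 h beforehand.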

A short description of test [17]: qHTS assay to identify small molecule agonists of the estrogen related receptor signaling pathway with the pleiotropic PPARgamma coactivator (PGC) from Tox21 10K library (AID 1224842). Also: nearly all actives have a fitted effect of over 15% in size. The gist of the method:
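PGC/ERR reporter cells (NTP line) were seeded 2,000 per well, rested 6 h at 37 C/5% CO2, then pin-dosed with compounds in DMSO for 18 h at 37 C; luciferase read by One-Glo luminescence after 30 min at room temperature.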

Test [18] in a line: qHTS assay to identify small molecule antagonists of the estrogen related receptor (ERR) signaling pathway from Tox21 library (AID 1224848). Also: nearly all actives have a fitted effect of over 50% in size. The gist of the method: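 Tox21 10K compounds in DMSO tested for ERR pathway antagonism in NTP's ERR cell line; 18 h, 37 C exposure; ONE-Glo luminescence.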
Test [19] can be described thus: qHTS assay to identify small molecule agonists of the estrogen related receptor (ERR) signaling pathway from Tox21 library (AID 1224849; calls by dose curve; also: nearly all actives have a fitted effect of over 15% in size). As to conditions: ERR reporter cell line, ONE-Glo luciferase, 18 h; at 92.4 µM (top of the series) unless noted. In outline: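 Luminescent agonist read-out (One-Glo, 30-minute room-temperature incubation) following 18-hour compound treatment at 37 C of the ERR cell line, which had been plated 6 hours before dosing.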
% is scaled to controls: 0 for no effect and ±100 for the full control effect.

Thyrotropin receptor (Homo sapiens), sequence (P16473 whole entry, looked up): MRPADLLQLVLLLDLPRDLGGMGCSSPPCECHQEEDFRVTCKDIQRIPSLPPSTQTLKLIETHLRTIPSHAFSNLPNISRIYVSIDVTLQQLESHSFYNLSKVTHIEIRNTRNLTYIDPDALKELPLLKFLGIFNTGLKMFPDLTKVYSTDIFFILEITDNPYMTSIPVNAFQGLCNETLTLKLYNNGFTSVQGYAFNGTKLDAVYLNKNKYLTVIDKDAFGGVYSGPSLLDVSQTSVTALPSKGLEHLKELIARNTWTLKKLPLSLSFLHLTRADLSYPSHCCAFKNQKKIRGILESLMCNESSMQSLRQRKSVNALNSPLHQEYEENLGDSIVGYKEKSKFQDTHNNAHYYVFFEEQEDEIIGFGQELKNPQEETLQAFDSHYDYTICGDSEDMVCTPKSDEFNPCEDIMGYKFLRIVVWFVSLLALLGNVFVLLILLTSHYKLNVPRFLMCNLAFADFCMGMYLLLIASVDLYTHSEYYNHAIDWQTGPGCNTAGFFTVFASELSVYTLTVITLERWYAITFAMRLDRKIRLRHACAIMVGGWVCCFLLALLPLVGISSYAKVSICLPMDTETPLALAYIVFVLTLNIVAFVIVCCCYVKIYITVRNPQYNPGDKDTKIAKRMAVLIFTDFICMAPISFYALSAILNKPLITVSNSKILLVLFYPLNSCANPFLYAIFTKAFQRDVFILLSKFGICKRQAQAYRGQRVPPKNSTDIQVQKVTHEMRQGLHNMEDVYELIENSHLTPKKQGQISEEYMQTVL
Nuclear receptor subfamily 1 group I member 3 (Homo sapiens), sequence (Q14994 whole entry, looked up): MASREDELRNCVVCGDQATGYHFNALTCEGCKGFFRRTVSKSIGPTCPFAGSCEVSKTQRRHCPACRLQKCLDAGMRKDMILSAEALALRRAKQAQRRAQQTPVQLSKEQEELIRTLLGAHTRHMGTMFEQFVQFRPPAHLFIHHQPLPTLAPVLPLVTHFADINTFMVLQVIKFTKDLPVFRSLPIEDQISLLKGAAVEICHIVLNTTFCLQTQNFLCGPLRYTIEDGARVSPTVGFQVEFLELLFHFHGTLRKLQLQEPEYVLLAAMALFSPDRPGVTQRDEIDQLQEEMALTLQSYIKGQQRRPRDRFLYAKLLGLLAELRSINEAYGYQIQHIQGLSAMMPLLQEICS
Luciferin 4-monooxygenase (Photinus pyralis), sequence (P08659 whole entry, looked up): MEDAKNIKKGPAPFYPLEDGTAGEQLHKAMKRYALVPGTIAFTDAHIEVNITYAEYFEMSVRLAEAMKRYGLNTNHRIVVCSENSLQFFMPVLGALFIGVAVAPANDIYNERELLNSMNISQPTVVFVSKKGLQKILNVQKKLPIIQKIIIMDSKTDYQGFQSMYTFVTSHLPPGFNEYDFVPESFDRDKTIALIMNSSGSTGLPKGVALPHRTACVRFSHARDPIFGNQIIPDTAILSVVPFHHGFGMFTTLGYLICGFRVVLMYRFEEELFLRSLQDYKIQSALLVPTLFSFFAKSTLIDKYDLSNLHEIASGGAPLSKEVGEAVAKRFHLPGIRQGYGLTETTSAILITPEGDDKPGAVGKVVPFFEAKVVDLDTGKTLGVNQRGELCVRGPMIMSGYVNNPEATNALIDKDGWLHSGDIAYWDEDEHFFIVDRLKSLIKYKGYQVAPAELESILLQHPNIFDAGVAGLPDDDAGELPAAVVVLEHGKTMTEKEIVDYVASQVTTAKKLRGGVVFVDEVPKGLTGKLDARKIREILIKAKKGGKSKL

On to `O=C(O)c1c(Cl)ccc2cc(Cl)cnc12`, for which the Potency entry in [1], in test [2], in test [3], in test [4], in test [5] and in [6] was “inactive” in each case. Moreover, the Potency result in [7], in test [8], in test [9], in test [12] and in test [13] was “inactive” each time. Besides, the result in test [10], in test [11] and in [14] was inactive.

As for `CCc1cc(OC)c(C[C@H](C)N)cc1OC`, the Potency result in test [1], in test [2], in test [3], in [4], in test [5] and in test [6] was “inactive” throughout. Moreover, the Potency result in test [7], in test [8], in [9], in [15], in [12] and in test [13] was “inactive” each time. The call in test [10], in test [11] and in test [14] was inactive.

`CC(C)NCC(O)c1ccc([N+](=O)[O-])cc1` (stereo unspecified): the Potency entry in test [1], in [2], in [3], in test [4], in test [5] and in test [6] was “inactive” throughout. Also, the Potency result in test [7], in [8], in [9], in test [15], in test [12] and in [13] was “inactive” each time. Also, the call in [10], in [11] and in test [14] was inactive.

Consider `O=P(O)(O)c1ccccc1`, for which the Potency result in test [1], in test [2], in [3], in [4], in test [5] and in test [6] was “inactive” in each case. Further, the Potency entry in [7], in test [8], in test [9], in test [15] and in test [12] was “inactive” each time. Also, the result in [10] and in test [14] was inactive.

Consider `CCOC(=O)C(SP(=S)(OC)OC)c1ccccc1` (stereo unspecified), for which the Potency entry in test [1], in test [2], in [3], in [4], in test [5] and in test [7] was “inactive” each time. The Potency result in [16], in [17], in test [8], in test [9], in test [18] and in test [12] was “inactive” each time. Moreover, the Potency in test [6] was 30.6 µM (active). The compound was called inactive in test [11] and in test [14]. Besides, the activity change, positive = activation in [19] is -11.8%.

For `C/C=C/CC#N`, the Potency entry in test [1], in [2], in test [3], in test [4], in test [5] and in test [6] was “inactive” in each case. Further, the Potency entry in test [7], in test [8], in test [9], in test [15], in [12] and in test [13] was “inactive” each time. Besides, the call in test [10], in test [11] and in [14] was inactive.

Consider `CC(C)(C)C(=O)Cl`, for which the Potency result in test [1], in test [2], in test [3], in [4], in test [5] and in test [6] was “inactive” each time. Besides, the Potency entry in test [7], in test [8], in test [9], in test [15], in test [12] and in test [13] was “inactive” each time. The call in [10], in test [11] and in test [14] was inactive.

Regarding `COC(=O)c1ccc(CBr)cc1`, the Potency result in [1], in [2], in [3], in test [4], in test [5] and in test [7] was “inactive” throughout. Moreover, the Potency result in test [8], in test [9], in test [15] and in test [12] was “inactive” each time. Besides, the Potency in [6] is 31 µM (active). Besides, the compound was called inactive in [10] and in test [14].

Turning to `C1CN2CCC1CC2`, the Potency entry in test [1], in test [2], in [3], in test [4], in [5] and in test [6] was “inactive” throughout. Also, the Potency entry in test [7], in test [8], in [9], in test [15], in [12] and in [13] was “inactive” throughout. The call in test [10], in test [11] and in test [14] was inactive.
